MmCpn inh = inhibitors of Methanococcus maripaludis chaperonin TRiC (MmCpn); purified Mm-Cpn ATPase, ADP Transcreener TR-FRET; Potency, µM (highest dose often 76.9 µM), for inactives: top-dose activity, negative = inhibition, hits mostly inhibitors; actives 0.031% (n = 330,000); AID 504842; also: potency is read from the fitted curve at half-maximal effect; % is scaled to controls: 0 for no effect and ±100 for the full control effect; nearly all actives have a fitted effect of over 80% in size
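ATPase read-out: TR-FRET ADP immunoassay (anti-ADP Eu cryptate vs ADP-d2), ex 320 nm, em 590/665 nm; signal drops as ADP forms. Enzyme 25 nM, ATP 10 uM, 30 min at 37°C after 10 min compound preincubation.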
A-T KAP1 phos = potential ataxia-telangiectasia treatments restoring KAP-1 phosphorylation; F2112 A-T fibroblasts, KAP-1 phosphorylation AlphaLISA; neocarzinostatin DNA damage 30 min before lysis; Potency, µM (doses to about 57.5 µM), for inactives: at the top dose activation, hits mostly activators; actives 0.19% (n = 320,000); also: potency is read from the fitted curve at half-maximal effect; % of control where 0% means no effect; nearly all actives have a fitted effect of over 45% in size
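hTERT-immortalized A-T patient fibroblasts (F2112), 500 cells/well in OPTI-MEM, 1% FBS, got compounds for 60 min, then NCS for 30 min at 37C. Lysates were then assayed for phospho-KAP-1 by AlphaLISA (anti-pKAP1 donor, anti-KAP1 acceptor beads), 6 hr at 25C.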
Anesthetic bind = binds horse apoferritin like a general anesthetic | Potency, µM (highest dose often 77.5 µM), without a hit: top-dose activity change, negative = displacement, usual class: inhibitors | AID 485281 | actives 0.074% (n = 350,000) | P02791 | apoferritin/1-aminoanthracene competitive binding, fluorescence; also: potency is read from the fitted curve at half-maximal effect; % is scaled to controls: 0 for no effect and ±100 for the full control effect; nearly all actives have a fitted effect of over 20% in size
Target sequence (P02791 2-175 limits assumed): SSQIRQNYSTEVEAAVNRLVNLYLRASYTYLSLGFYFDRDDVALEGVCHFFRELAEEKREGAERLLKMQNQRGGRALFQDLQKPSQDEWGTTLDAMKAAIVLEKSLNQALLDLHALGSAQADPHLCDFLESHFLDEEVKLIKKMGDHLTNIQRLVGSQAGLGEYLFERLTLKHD
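Read-out: endpoint 1-AMA fluorescence, excitation 380 nm and emission 535 nm, after compounds sit 10 min at room temperature with 10 uM horse-spleen apoferritin in 50% saturated 1-AMA/PBS. Values come from four-parameter Hill fits.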
CCT modulator = modulators of cytosolic chaperonin (CCT/TRiC) activity | AID 651819 | actives 0.3% (n = 360,000) | purified chaperonin ATPase assay, HTRF ADP detection, 30 min | activity change, % (concentration not given with the values), hits read low; in the data active = activity change below about -30%; also: % is scaled to controls: 0 for no effect and ±100 for the full control effect
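Nucleotide hydrolysis assay: TRiC at 20–40 nM final (set by batch activity) with 10 uM ATP, 30 min at 37 °C, in presence of 76 uM compound. Detection by competitive ADP HTRF, 30 min ambient.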
* = called active by the depositor; [ ] = dose if it differs, or a comment. Rows were chosen to be rich in hits. Some 0.47% of all compounds tested hit in one or more screens of this group. Unless noted, calls follow the shape of the dose curve; as a rule, active = well fitted curve in the direction sought with a large enough effect; inconclusive = small, poorly fitted or top-dose-only effect, or another doubt; inactive = no such curve, though single readings can be large; an effect the other way counts as inactive or inconclusive.

What do the screens show for `Cc1cccc(-c2nc(CSc3nncn4c3cc3oc(C)cc34)c(C)o2)c1`?
Anesthetic bind: -17%

What do the screens show for `Cc1ccc(O)c(C(=O)/C=C/c2ccc3c(c2)OCCCO3)c1`?
MmCpn inh: 1%; A-T KAP1 phos: 16µM*; Anesthetic bind: -6%; CCT modulator: -5

What do the screens show for `COc1ccc2c(Sc3ccc(Cl)cc3)c(C(=O)N3CCCCC3)[nH]c2c1`?
Anesthetic bind: -9%

What do the screens show for `CCN1CCCC1CNC(=O)C(=O)NCCc1ccc(OC)c(OC)c1` (stereo unspecified)?
MmCpn inh: -1%; A-T KAP1 phos: -1%; Anesthetic bind: -2%; CCT modulator: -34*

Results for COc1ccc(NC(=O)Nc2sc3nc4n(c(=O)c3c2C)CCC(C)CC4)cc1OC (stereo unspecified) ?
Anesthetic bind: -6%

How did C=CCn1c(NS(=O)(=O)c2ccccc2)c(S(=O)(=O)c2ccc(C)cc2)c2nc3ccccc3nc21 do in these assays?
MmCpn inh: inconclusive; A-T KAP1 phos: 22µM*; Anesthetic bind: -4%; CCT modulator: 2

What do the screens show for `Cc1ccc(S(=O)(=O)N(C)c2ccccc2)cc1`?
MmCpn inh: 1%; A-T KAP1 phos: 5%; Anesthetic bind: -17%; CCT modulator: 0

What do the screens show for `O=C(Nc1ccc(OCc2ccccc2)cc1)c1cccc([N+](=O)[O-])c1`?
MmCpn inh: 2%; A-T KAP1 phos: -8%; Anesthetic bind: -17%; CCT modulator: -46*

Results for Cc1nn(C2CCS(=O)(=O)C2)c(C)c1C=O (stereo unspecified) ?
MmCpn inh: -4%; A-T KAP1 phos: 14%; Anesthetic bind: 1%; CCT modulator: -36*

What do the screens show for `CN1CCc2nc(NC(=O)c3cccc(S(=O)(=O)N4CCc5ccccc54)c3)sc2C1`?
MmCpn inh: -21%; A-T KAP1 phos: 0%; Anesthetic bind: inconclusive; CCT modulator: -35*

What do the screens show for `O=C(N/N=C/c1ccncc1)c1sc2ccccc2c1Cl`?
MmCpn inh: 2%; A-T KAP1 phos: 0%; Anesthetic bind: -7%; CCT modulator: -84*

Results for CCc1nc2ccccc2c(=O)n1/N=C/c1ccc(Cl)cc1 ?
CCT modulator: -33*

How did C=C(C)C(=O)Nc1cccc(C2=NOC3(C2)C[C@H](C(N)=O)N(C(=O)/C=C/C)C3)c1 (stereo partly specified) do in these assays?
MmCpn inh: -5%; A-T KAP1 phos: 19%; Anesthetic bind: -4%; CCT modulator: -50*

What do the screens show for `Cc1cc2c(nc1C)CCCCN2C[C@H](C)O/N=C1/[C@H]2O[C@@H]2[C@@H](O)[C@H]2[C@H]1CCn1c(=O)n(-c3ccccc3)c(=O)n12`?
Anesthetic bind: -4%[15.3 µM]

How did Cc1cc(=O)oc2c(C)c(OC(C)C(=O)NCC3CCC(C(=O)O)CC3)ccc12 (stereo unspecified) do in these assays?
MmCpn inh: 1%; A-T KAP1 phos: 3%; Anesthetic bind: -3%; CCT modulator: -1

What do the screens show for `COc1ccc(C)cc1NC(=O)c1cc(S(=O)(=O)N2CCCCC2)c[nH]1`?
Anesthetic bind: -13%

How did CCN(CC)C(=O)CSc1nc2cc3c(cc2c(=O)n1Cc1ccco1)OCO3 do in these assays?
MmCpn inh: 1%; A-T KAP1 phos: 0%; Anesthetic bind: -5%; CCT modulator: -34*

What do the screens show for `Cc1c(OC(C)C(=O)NCC2CCC(C(=O)O)CC2)ccc2c3c(c(=O)oc12)CCCC3` (stereo unspecified)?
MmCpn inh: 0%; A-T KAP1 phos: 2%; Anesthetic bind: -5%; CCT modulator: -37*

Results for C/C=C/c1ccc(OC)cc1 ?
Anesthetic bind: -4%

What do the screens show for `Cc1ccc(NC(=O)CN(C)S(=O)(=O)c2ccc3c(c2)n(C)c(=O)c(=O)n3C)cc1F`?
Anesthetic bind: -11%

Results for c1ccc(OCc2nnc3n2N=C(c2ccccc2)CS3)cc1 ?
MmCpn inh: -4%; A-T KAP1 phos: 0%; Anesthetic bind: inconclusive; CCT modulator: 0

Results for COc1ccc(-c2ccc(=O)n(CC(=O)NCc3ccco3)n2)cc1 ?
MmCpn inh: 0%; A-T KAP1 phos: -10%; Anesthetic bind: inconclusive; CCT modulator: 1

How did COC(=O)c1cc2sccc2n1Cc1c(C)cc(C)cc1C do in these assays?
Anesthetic bind: 3%

How did Cc1[nH]c2ccc(C(=O)NC3CCC(C)CC3)cc2c1C (stereo unspecified) do in these assays?
MmCpn inh: -8%; A-T KAP1 phos: -3%; Anesthetic bind: 7%; CCT modulator: -62*

How did Cc1ccccc1CNC(=O)Cc1csc2ccccc12 do in these assays?
Anesthetic bind: -13%

Results for O=c1c2c(-c3cccs3)csc2ncn1-c1ccc(Br)cc1 ?
MmCpn inh: -13%; A-T KAP1 phos: 4%; Anesthetic bind: -13%; CCT modulator: 0

Results for O=c1c2sc3ccccc3c2n(Cc2ccccc2)c(=O)n1CCc1ccccc1 ?
Anesthetic bind: -6%

Results for Cc1nnc(SCC(=O)Nc2ccc(OC(F)F)c(Cl)c2)n(N)c1=O ?
MmCpn inh: 2%; A-T KAP1 phos: 9%; CCT modulator: -40*

What do the screens show for `COCCCNC(=O)c1ccc(Cn2c(=O)c3cccn3c3cccnc32)cc1`?
Anesthetic bind: 29%

How did Cc1cccc(C)c1NC(=O)COC(=O)c1cc(=O)c2ccccc2o1 do in these assays?
MmCpn inh: -2%; A-T KAP1 phos: 3.5µM*; Anesthetic bind: 18%; CCT modulator: -2

Results for C(=N\Nc1ccccn1)/c1c[nH]c2ccccc12 ?
MmCpn inh: -4%; A-T KAP1 phos: 5µM*; Anesthetic bind: -6%; CCT modulator: -3

What do the screens show for `COc1ccccc1Nc1ncccc1[N+](=O)[O-]`?
MmCpn inh: -1%; A-T KAP1 phos: 3%; Anesthetic bind: -2%; CCT modulator: -49*

How did COc1ccc(OC)c(-c2nnc3n2N=C(c2c(OC)cccc2OC)CS3)c1 do in these assays?
Anesthetic bind: -14%

What do the screens show for `COC(=O)c1c(-c2ccc(OC)cc2)sc2ccc(-c3ccc4c(c3)OCO4)cc12`?
MmCpn inh: -5%; A-T KAP1 phos: 1%; CCT modulator: -73*

How did Cc1ccc(C(=O)CC2(O)C(=O)N(Cc3ccc4c(c3)OCO4)c3ccccc32)cc1 (stereo unspecified) do in these assays?
MmCpn inh: 1%; A-T KAP1 phos: -5%; Anesthetic bind: 14µM*; CCT modulator: 0

How did CCCN1C(=O)c2ccccc2NC1c1ccc(OC)cc1OC (stereo unspecified) do in these assays?
MmCpn inh: -1%; A-T KAP1 phos: 11%; Anesthetic bind: 1%; CCT modulator: 2

Results for CN(C)CCCNS(=O)(=O)c1ccc(N2CCC(c3ccc(Cl)cc3)=N2)cc1 ?
MmCpn inh: -9%; A-T KAP1 phos: inconclusive; Anesthetic bind: 510%

What do the screens show for `COC(=O)c1c(C)oc2ccc(N(C(=O)c3ccncc3)S(=O)(=O)c3ccc(OC)cc3)cc12`?
Anesthetic bind: -9%

High-throughput results as filed in PubChem.
